# In PubChem BioAssay (NCI):
# This is part of a sample that, as a whole, favours compounds with a hit. Of some 79,000 tested, about 15% had one in any assay. Values without a mark were called inactive. Rule as the data show it: active = growth inhibition above about 70%; inactive = the rest.
# Test: NCI Yeast Anticancer Drug Screen. Data for the sgs1 mgt1 strain (AID 161);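 also: 0% = growth of cultures given vehicle only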
# Conditions: S. cerevisiae sgs1 mgt1 strain, at 50.0 µM, hits give high values
# Outline: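 Inhibition of yeast growth, normalised to vehicle-treated controls, is reported for a strain bearing genetic alterations in DNA damage repair.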
row,Structure (SMILES),growth inhibition [%]
1,COc1ccc(Cl)c2c(=O)c3ccc4c(c3[nH]c12)C(=O)c1ccccc1C4=O,4.25
2,O=C1C(c2ccccc2)=C(c2ccccc2)/C1=C\c1ccc(Cl)cc1Cl,-13.9
3,COc1ccc(N=Cc2ccc(C=Nc3ccc(OC)cc3)cc2)cc1,21.3
4,CN(C)CCNC(=O)c1cccc(C(=O)Nc2ccccc2)c1[N+](=O)[O-],-7.7
5,COc1cccc(C2C3=C(COC3=O)Oc3cc4c(cc32)OCO4)c1 (stereo not given),-31.4
6,O=C1[C@H]2ON(c3ccccc3)C(c3ccc(Cl)cc3)[C@H]2C(=O)N1c1ccc(Cc2ccc(N3C(=O)[C@@H]4ON(c5ccccc5)C(c5ccc(Cl)cc5)[C@@H]4C3=O)cc2)cc1 (stereo not given in full),0.2
7,CCOC(=O)C1CSCN1C(C)=O (stereo not given),-4.3
8,CC(=O)OCC(OC(C)=O)C(OC(C)=O)C(/C=C/[N+](=O)[O-])OC(C)=O (stereo not given),2.4
9,CC(=O)Oc1cc2c3ccccc3ccc2c2ccccc12,10.1
10,CCOC(=O)/C=C(\C)c1ccc(Cl)cc1,-1.6
11,O=C(O)C(O)(C1CCCCC1)C1CCC2CCC3CCCC1C32 (stereo not given),20.1
12,C=CCOC(=O)OCC=C,2
13,Cc1cc(OC(C)C)cc(C)c1C(=O)OCC(C)N1CCCC1 (stereo not given),19.9
14,CSC(SC)C(OC(C)=O)C(OC(C)=O)C(OC(C)=O)C(COC(C)=O)OC(C)=O (stereo not given),3.15
15,COC(=O)C1C(COS(C)(=O)=O)ON2CCC(OC)(OC)C12 (stereo not given),17.8
16,O=C(COc1ccc(F)cc1)OCCO,-2.55
17,Nc1ccnc(=O)[nH]1,-18.8
18,CCNC(=O)N(C)Cc1ccc(Cl)cc1,-11.6
19,CC1=C(C)OCC1,9.25
20,O=C1OC2C3c4ccccc4C(c4c3ccc3ccccc43)C2O1 (stereo not given),19.8

row,Structure (SMILES),growth inhibition [%]
1,C=C1C(=O)O[C@@H]2/C=C(\C)CC/C=C(/C)CC[C@@H]12,61.6
2,CC(=O)N(CCC(C)C)c1ccccc1,-0.75
3,CCOC(=O)c1cnc2c(cnn2C(C)C)c1NN,48.2
4,C(=NC12CC3CC(CC(C3)C1)C2)C1CCCCC1,0.05
5,Clc1ccc(N=C2c3ccccc3CN2c2ccc(Cl)cc2)cc1,-14.4
6,COC(=O)C(=O)C(C(=O)C(=O)Nc1ccccc1C(N)=O)c1nc2ccc(C(=O)c3ccccc3)cc2[nH]c1=O (stereo not given),-7.4
7,Brc1cccc(N=NN2CCCC2)c1,28.9
8,N/N=C(\N)SCCCCCCS/C(N)=N/N,24
9,CNS(=O)(=O)c1ccc(Br)cc1,-9.85
10,O=C(O)c1ccc2ccccc2c1C(=O)O,0.25
11,CN(C)CCN=C1Nc2ccccc2C(=O)N2CSCC12 (stereo not given),-8.7
12,Cc1cccc[n+]1C1CCc2ccccc2C1=O (stereo not given),17.4
13,CCOC(=O)C1=C(Nc2ccc(Cl)cc2Cl)OCC1=O,-0.35
14,Cc1cc(C)n(/N=C/c2ccco2)c(=O)c1C#N,-26.1
15,Cc1cc(C)cc(C(=O)N=C(c2ccncc2)c2nc(-c3ccccc3)oc2O)c1,-16.6
16,O=C(NCc1ccncc1)Nc1ccc(Cc2ccc(NC(=O)NCc3ccncc3)cc2)cc1,0.2
17,COc1cc([N+](=O)[O-])c(F)cc1F,-0.05
18,Cc1ccc(C(=O)N(Cc2ccccc2)Cc2ccccc2)cc1N=NN(C)C,-55.6
19,CC1OC(C)(Cc2ccccc2)OC1C (stereo not given),-9.2
20,C[Si](C)(C)N1N=NC2C(=O)N(c3ccccc3)C(=O)C21 (stereo not given),-13.4
